This is a sample that favours compounds with a hit; in the whole collection about 19% have one here.
IL1B secr inh = blocks inflammasome-driven IL-1 beta release; activity change, % at 57.5 µM; 4.7% of 360,000 active; AID 743279; THP-1 LPS/ATP IL-1B secretion, AlphaLISA, 16 h; active compounds read low; in the data active = activity change below about -50%; inconclusive = mostly about -30% to -49%
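Secreted IL-1B measured by AlphaLISA bead assay after 16 h compound exposure of THP-1 cells; compounds (final up to 57.5 uM) added 1 h before LPS (250 ng/mL) and ATP (1.25 mM) stimulation; lower signal means less secretion.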
TDP1 cell noCPT = qHTS for Inhibitors of human tyrosyl-DNA phosphodiesterase 1 (TDP1): qHTS in cells in absence of CPT | DT40 Tdp1-/- hTDP1 cells, no CPT, ATP luminescence, 48 h | Potency, µM (highest dose often 46.2 µM), inactives show at the highest dose activity change, negative = growth inhibition, most hits filed as inhibitors | AID 686978, 2013 | 15% of 420,000 active; note: potency is the fitted concentration of half-maximal effect; nearly all actives have a fitted effect of over 55% in size
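Stably hTDP1-transfected Tdp1-null chicken DT40 cells were treated with library compounds minus camptothecin and grown for at least 48 hr at 37 °C, after which cellular ATP was quantified by luminescence.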
DT40 TDP1 CPT = growth inhibition of DT40 Tdp1-/-;hTDP1 cells with camptothecin (screen for TDP1 inhibitors); chicken DT40 Tdp1-/-;hTDP1 cells + 20 nM CPT, ATP luminescence, 48 h; Potency, µM (top dose mostly 46.2 µM), inactives show top-dose activity change, negative = growth inhibition, actives largely listed as inhibitors; 12% of 420,000 active; AID 686979; note: potency is the fitted concentration of half-maximal effect; nearly all actives have a fitted effect of over 55% in size
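Cell growth measured by CellTiter-Glo luminescence after a minimum 48 h, 37 C compound exposure with 20 nM CPT in Tdp1-knockout DT40 cells stably expressing hTDP1, seeded 400/well; qHTS titration format.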
HT1080-NT tox = kills 2HG-producing HT-1080-NT fibrosarcoma cells | HT-1080-NT fibrosarcoma viability, CellTiter-Glo ATP luminescence, 48 h | Potency, µM (highest dose often 46.1 µM), for inactives: at the highest dose activity, negative = less viability, usual class: cytotoxic | 1.6% of 360,000 active | AID 686970;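 note: NT is the 2HG producing partner of a matched IDH1 knockdown line; potency is the fitted concentration of half-maximal effect; 0% = DMSO-treated cells and -100% = media-only wells without cells; nearly all actives have a fitted effect of over 55% in size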
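HT-1080-NT fibrosarcoma cells (2HG-overproducing), 750 cells/well in RPMI with 5% FBS, dosed after 2 h and incubated 48 h at 37C. CellTiter-Glo luminescence normalized to DMSO and no-cell wells; concentration-response curves fitted and classed.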
HT1080 IDH1KD tx = kills HT-1080 cells with IDH1 knockdown; HT-1080 IDH1 knockdown viability, ATP luminescence, 48 h; Potency, µM (series often up to 46.1 µM), for the others: at the top dose activity, negative = toxicity, actives largely listed as cytotoxic; 2% of 360,000 active; AID 686971;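 note: potency is the fitted concentration of half-maximal effect; 0% = DMSO wells and -100% = cell-free medium wells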
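Cytotoxicity counter-line: IDH1KD HT-1080, 48 h, CellTiter-Glo. Curves classed by r2, magnitude and activity.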
* hit, by the source's call; i = inactive; ? = inconclusive; . = no result shown. Unless noted, calls come from the whole dose curve; as a rule, active = well fitted curve in the direction sought with a large enough effect; inconclusive = small, poorly fitted or top-dose-only effect, or another doubt; inactive = no such curve, though single readings can be large; an effect the other way counts as inactive or inconclusive. Unless noted, % is set by controls: 0 for no effect and ±100 for the full control effect.

SMILES | IL1B secr inh | TDP1 cell noCPT | DT40 TDP1 CPT | HT1080-NT tox | HT1080 IDH1KD tx
COC(=O)c1sc2nc(-c3ccco3)ccc2c1N | 9 | ? | -16% | 11% | 8%
CCCC[C@@H](C=O)NC(=O)[C@H](CC(C)C)NC(=O)[C@H](CC(C)C)NC(C)=O | . | 1.1µM* | 1.3µM* | . | .
Cc1cccc(NC(=S)NCCc2ccccc2)c1C | -21 | ? | 26µM* | -6% | -9%
COc1ccccc1N1CCN(C(=O)c2nc(SC)ncc2Cl)CC1 | . | 1µM* | 1µM* | . | .
CN1C(=O)C2(C(C#N)=C(N)Oc3n[nH]c(-c4ccc(Cl)cc4)c32)c2ccccc21 (centres undefined) | -24 | -24% | -18% | -18% | -3%
CC1=NN(C(N)=S)C(=O)C1N=Nc1cccc(C(=O)O)c1 (centres undefined) | 24 | 17% | 28% | 14% | 11%
C[N+]1(CC(=O)c2ccc(Oc3ccc(C(=O)C[N+]4(C)CCOCC4)cc3)cc2)CCOCC1 | . | -18% | -12% | . | .
CC1c2cc3c(cc2CCN1CC(=O)Nc1ccc(S(=O)(=O)N2CCCC2)cc1)OCCCO3 (centres undefined) | -28 | -25% | ? | -5% | -11%
Oc1ccc(NCc2cccs2)cc1 | 9 | 13µM* | ? | ? | ?
CCOc1ccccc1CNC(=O)CCn1ccc2cc(S(=O)(=O)N3CCCCC3)ccc21 | 3 | 29µM* | 16µM* | -10% | -3%
O=C(CCN1CCN(Cc2ccccc2)CC1)Nc1cccc(Br)c1 | -16 | 16µM* | 16µM* | -10% | -16%
O[C@H]1CN(CC2CCCCC2)[C@@H](c2ccccc2)C[C@@H]1n1cc(C2CC2)nn1 | 16 | ? | -22% | -13% | -9%
CC1(C(=O)NS(=O)(=O)c2ccc(F)cc2F)CCN1C(=O)c1ccc(C2CCCCC2)cc1 (centres undefined) | 6 | -13% | -10% | 0% | ?
CCCCNC(=O)Cn1c(SCc2cccc(C)c2)nc2ccncc21 | . | -19% | -23% | . | .
CCc1ccccc1NC(=O)c1nnn(CC(=O)Nc2c(C)cc(C)cc2C)c1N | . | -13% | 12% | . | .
COc1cccc(/C=N/NC(=O)c2ccc3nc[nH]c3c2)c1O | 115 | -30% | ? | ? | ?
CC1=C(SCc2ccccc2)C(=O)c2ccccc2C1=O | -70* | 3.3µM* | 2.6µM* | 9.2µM* | 26µM*
Cc1nc2ncnn2c(C)c1CCC(=O)NCc1ccccc1Cl | . | 0% | 19% | . | .
COc1cccc(CNC23CC4CC(CC(C4)C2)C3)c1OCc1ccccc1 | -97* | 10µM* | 9.2µM* | -25% | -12%
Cc1ccccc1C(=O)Nc1ccccc1N1CCCCC1 | 37 | 16µM* | ? | -16% | -18%
COc1ccc(C2=Nn3c(nnc3-c3ccccn3)SC2)cc1OC | -20 | -23% | -23% | -15% | -14%
O=C(Nc1nc(-c2ccncc2)cs1)c1ccco1 | -21 | 11µM* | ? | 0% | -6%
CN(C)C(=O)c1cc(C(=O)c2ccccc2F)c[nH]1 | 1 | -4% | 3% | 15% | 16%
c1ccc(N=Nc2ccc3cccccc2-3)cc1 | -93* | ? | -27% | -16% | -21%
N#Cc1cccc(C(=O)Nc2cc(S(=O)(=O)N3CCOCC3)ccc2N2CCCC2)c1 | -21 | -6% | 18% | -3% | 2%
SMILES | IL1B secr inh | TDP1 cell noCPT | DT40 TDP1 CPT | HT1080-NT tox | HT1080 IDH1KD tx
CCOc1cc2nc(-c3ccc(OC)c(OC)c3)nc(NCCCN3CCOCC3)c2cc1OC | -60* | 21µM* | ? | ? | ?
N#C/C(=C/c1ccc(Sc2nc3ccccc3[nH]2)o1)c1cccc(F)c1 | -94* | ? | 21µM* | ? | ?
COc1ccc(N2CCN(C(=O)c3ccc(F)cc3)CC2)c([N+](=O)[O-])c1 | -21 | 21µM* | -13% | 4% | 8%
Cc1[nH]c2ccccc2c1/C=N/NC(N)=S | -18 | 7% | -5% | 7% | 23%
N#C/C(=C\c1cccc([N+](=O)[O-])c1)C(=O)NCc1ccc(Cl)cc1 | -108* | 12µM* | 5.8µM* | ? | ?
CCOc1ccc(Cn2c(=O)sc3ccccc32)cc1OC | -1 | ? | ? | -16% | -8%
c1cc(C2CCN(Cc3nc(-c4ccc5c(c4)OCO5)no3)CC2)ccn1 | -26 | 12µM* | 21µM* | ? | ?
Cc1ccc(C(c2cc(Cl)c3cccnc3c2O)N2CCN(C)CC2)cc1 (centres undefined) | 45 | ? | ? | ? | ?
CN(Cc1ccccc1)c1nc(N)c([N+](=O)[O-])c(NCc2ccccc2)n1 | -51* | ? | ? | ? | ?
O=c1[nH]ncc(N2CCN(C(c3ccccc3)c3ccccc3)CC2)c1Cl | -1 | 10µM* | 21µM* | -14% | -19%
O=C1NC(c2ccccc2Cl)Nc2ccccc21 (centres undefined) | 63 | 18µM* | ? | ? | ?
Cc1ccc2sc(=O)[nH]c2c1 | 12 | -14% | 2% | -1% | -1%
O=C(N/N=C/c1ccc2c(c1)OCO2)c1ccc(COc2cccc3cccnc23)cc1 | -18 | 26µM* | ? | ? | ?
Cc1noc(C)c1COc1ccc(C(=O)OCC(=O)Nc2ccc(S(N)(=O)=O)cc2)cc1 | -20 | 16µM* | ? | 14% | -1%
Cc1c(C#N)c2ccccc2n1CC(=O)N1CCCC1 | -11 | -20% | ? | -4% | -4%
Cc1ccc(S(=O)(=O)N2C[C@@H]3[C@H]4CC[C@H](C4)[C@@H]3[C@@H](C)[C@H]2c2ccn(Cc3ccccc3)c2)cc1 | ? | -75% | 29µM* | ? | -14%
O=C(COc1ccc(Cl)cc1Cl)Nc1c(-c2cccs2)nc2ccccn12 | 18 | -27% | -6% | ? | ?
O=C(O)COc1ccc2c(c1)OCCO2 | 13 | -26% | -12% | 22% | 13%
CCCCCCCC1CC(CSC(=N)N)OC1=O (centres undefined) | -99* | 21µM* | 15µM* | -15% | -27%
CCCCOC(=O)c1ccc(NC(=S)NC(=O)c2c(Br)c(C)nn2C)cc1 | 16 | 21µM* | ? | -16% | -19%
CN(C)S(=O)(=O)c1cccc(COC(=O)CCNC(=O)c2ccc([N+](=O)[O-])cc2)c1 | -7 | -2% | 1% | 1% | -1%
CC1CCc2c(sc3nc(C(C)(C)C)nc(N4CCN(C(=O)CCl)CC4)c23)C1 (centres undefined) | -95* | 2.6µM* | 1.8µM* | 12µM* | 4.6µM*
O=C(Nc1ccc(N2CCN(C(=O)c3ccco3)CC2)c(Cl)c1)c1cc2ccccc2o1 | -105* | 8.2µM* | 4.1µM* | ? | 15µM*
COc1cc(O)c(C(CCN2CCN(c3ccccc3)CC2)c2cc(OC)c(OC)c(OC)c2)c(OC)c1 (centres undefined) | -7 | 23µM* | 21µM* | -8% | -14%
O=C1CCN(CCc2ccccc2)CCN1[C@H](COc1ccccc1)Cc1ccccc1 | ? | 11µM* | 29µM* | ? | ?
CCOC(=O)c1cnc2ccc(OC)cc2c1NCCc1ccccc1 | . | 10µM* | ? | . | .

High-throughput results: PubChem, National Center for Advancing Translational Sciences (NCATS)
